The whole screen tested about 1,200 compounds, of which about 360 (30%) were called active. These entries were drawn from the full list. Entries with a potency or affinity are not part of this list. A number with no mark means an inactive call. How the calls were made is not given here.

This assay in a line: antibacterial activity by ATP level – BacTiter-Glo luminescence, cherry-picked samples, counter-screen, dose response (AID 504843).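 Further: growth measured after 8 h incubation at 30 °C; 0% = median of sample compound wells and -100% = antibiotic control wells.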 The note with it: bacterial growth; series mostly up to 15 µM; activity change, negative = inhibition: at the top concentration.
In the case of `Cc1ccccc1C(=O)N1CCN(c2ccc(NC(=S)NC(=O)c3cccs3)cc2)CC1`, the “activity change, negative = inhibition” value is -13.8%. The value for `CC(=O)Oc1ccc(C(=O)Nc2ccccc2C(=O)N2CCCCC2)cc1` was -5.23%; that for `CCOC(=O)C1CCN(C(=O)Nc2ccc(C)c(Cl)c2)CC1` was 2.75%.

Turning to `CCc1ccc2c(COC(=O)C3CC(=O)N(CCc4ccccc4)C3)cc(=O)oc2c1` (centres undefined), the “activity change, negative = inhibition” value is -8.14%. As to `CN(C)c1nc(NCc2ccccc2)nc(SCC(N)=O)n1`, the “activity change, negative = inhibition” value is 0.62%. Turning to `CCn1c(SCC(=O)c2ccccc2)nnc1-c1cccnc1`, the “activity change, negative = inhibition” value is 4.29%.

Turning to `CCOC(=O)C(C(=O)Nc1ccc(C)cc1)C1CCCCC1` (centres undefined), the “activity change, negative = inhibition” value is 2.6%. As to `COc1ccc(NC(=O)COCC(=O)Nc2ccc(C)cc2)cc1`, the “activity change, negative = inhibition” value is 2.25%. With `CC(C)(C)CC(=O)Nc1cccc(-c2cn3cccnc3n2)c1` the figure was -11.7%; with `Cc1ccc(OCCNS(=O)(=O)c2ccc(N3CCCC3=O)cc2)cc1C`, -1.98%. As to `CCCCOc1ccc(NC(=O)c2cc(F)c(F)cc2Cl)cc1`, the “activity change, negative = inhibition” value was -13.8%. With `CCc1ccc(NC(=O)Nc2cc(C(=O)NCC3CCCO3)ccc2N2CC3CC(C2)c2cccc(=O)n2C3)cc1` (centres undefined) the figure was -0.12%; with `CC(C)(C)OC(=O)NCCCCCNC(=O)c1[nH]cnc1C(=O)NC1CCN(C(=O)OC(C)(C)C)CC1`, -4.62%. Consider `COc1ccccc1OCCNC(=O)C1CCN(C(C)=O)CC1`, for which the “activity change, negative = inhibition” value was 8.06%.

Consider `Cc1cc(C)cc(-n2c(C)cc(/C=C3\C(=N)N4N=C(CC(C)C)SC4=NC3=O)c2C)c1`, for which the “activity change, negative = inhibition” value was 0.158%. For `O=C(NNc1ccnc2cc(Cl)ccc12)C1CCCCC1`, the “activity change, negative = inhibition” value is -7.77%. On to `COc1ccc(CCNC(=O)/C=C/c2ccco2)cc1OC`, for which the “activity change, negative = inhibition” value was 0.154%. The value for `Cc1ccc(CN(C(=O)c2sc3ccccc3c2Cl)C2CCS(=O)(=O)C2)cc1` (centres undefined) was 9.82%; that for `O=C(O)[C@H](CO)Nc1ncnc2sc3c(c12)CCC3` was 11.8%; that for `O=C(CCNS(=O)(=O)c1ccccc1C(F)(F)F)N1CCN(c2ccccc2O)CC1` was 9.42%. Regarding `CCN(CC)C(=O)CSc1nc2ccccc2o1`, the “activity change, negative = inhibition” value is 16.9%. With `CCCCN(CC)CCNC(=S)Nc1ccc2nc(N3CCN(C)CC3)cc(C)c2c1` the figure was 1.76%; with `O=C(Nc1ccc(C2=NCCN2)cc1)c1ccc(C(=O)Nc2ccc(C3=NCCN3)cc2)c([N+](=O)[O-])c1`, 6.04%. Take `CC(=O)Nc1ccc(Nc2nc(C)c([N+](=O)[O-])c(N(C)c3ccccc3)n2)cc1`: the “activity change, negative = inhibition” value was 15.8%. With `CC1CN(C(=O)c2cc3cc([N+](=O)[O-])ccc3oc2=O)CC(C)O1` (centres undefined), the “activity change, negative = inhibition” value is 3.61%. With `O=C(CSC1=NCCS1)c1ccc(Cl)cc1` the figure was 9.01%; with `Cc1[nH]c2ccccc2c1Cc1nnc(SCC(N)=O)o1`, 1.89%; with `COc1ccc(-c2cc(C)no2)cc1S(=O)(=O)NCCCN1CCCCCC1`, -7.18%.

As for `CCNc1c(NS(=O)(=O)c2ccc(OC)cc2)c(=O)oc2ccccc12`, the “activity change, negative = inhibition” value is -17.3%. The value for `COc1ccccc1N1CCN(c2nc(-c3ccccc3)cc(C(F)(F)F)n2)CC1` was -0.607%; that for `CCNc1nc(NCC)nc(OCCOC(C)=O)n1` was -9.52%; that for `Nc1cc(N)nc(SCc2ccc(Cl)cc2)n1` was 4.2%. `O=C(Nc1ccccc1F)c1ccc([N+](=O)[O-])s1`: the “activity change, negative = inhibition” value is 17.9%. On to `Cc1cccc(NC(=O)c2cc(S(=O)(=O)N3CCC4(CC3)OCCO4)ccc2F)c1`, for which the “activity change, negative = inhibition” value is -2.34%. For `c1ccc2c(N3CCOCC3)nc(-c3ccncc3)nc2c1`, the “activity change, negative = inhibition” value is -1.69%.

With `CCNC(=O)NC(=O)C(C)OC(=O)C1CCN(S(=O)(=O)c2ccccc2F)CC1` (centres undefined), the “activity change, negative = inhibition” value was 18.5%. As for `Cc1ccc(C)c(SCC(=O)Nc2cccc(S(=O)(=O)NC3=NCCCCC3)c2)c1`, the “activity change, negative = inhibition” value is 8.62%. For the compound `Cc1cc(C)c(S(=O)(=O)N2CCN(C(=O)CN3C(=O)NC4(CCCC4)C3=O)CC2)c(C)c1`, the “activity change, negative = inhibition” value was 6.89%. On to `Cc1ccc(CCNC(=O)CCS(=O)(=O)c2cc3c(cc2C)NC(=O)CO3)cc1`, for which the “activity change, negative = inhibition” value was 7.13%. As to `CN(Cc1ccccc1)c1ncnc2sccc12`, the “activity change, negative = inhibition” value was 5.73%.

As for `Cc1cccc(NC(=O)[C@H](Cc2ccccc2)NC(=O)OCc2ccccc2)c1`, the “activity change, negative = inhibition” value is -12.2%. Consider `CC(C)(C)CC(=O)Nc1ccc(Nc2ccccc2)cc1`, for which the “activity change, negative = inhibition” value is -10.5%. In the case of `CC(C)CN(C(=O)COC(=O)c1ccccc1NCc1ccco1)c1c(N)n(Cc2ccccc2)c(=O)[nH]c1=O`, the “activity change, negative = inhibition” value is 14.3%. Take `CSc1ncccc1C(=O)OCC(=O)N(C)c1c(N)n(Cc2ccccc2)c(=O)[nH]c1=O`: the “activity change, negative = inhibition” value was -15.7%.

On to `COC(=O)C[C@H]1c2cc(F)cc(F)c2S(=O)(=O)N1C1CCN(Cc2ccccc2)CC1`, for which the “activity change, negative = inhibition” value was 8.72%. As for `CCCCN(CC)CCNS(=O)(=O)c1ccc2c(c1)oc(=O)n2C`, the “activity change, negative = inhibition” value is 2.71%. With `O=C(Cn1c(=O)oc2cc(S(=O)(=O)N3CCc4ccccc43)ccc21)N1CCCCC1` the figure was -6.67%; with `CCOc1cc(/C=N/NC(=O)C(=O)NCc2cccnc2)ccc1O`, -2.33%. `COc1ccccc1C(=O)Nc1ccc2c(c1)CN(Cc1cnc(C)s1)CC2`: the “activity change, negative = inhibition” value was 11%. Regarding `Cc1ccccc1NC(=S)N1CCN(Cc2ccc3c(c2)OCO3)CC1`, the “activity change, negative = inhibition” value was 0.01%. Regarding `Cc1cccc(NC(=O)CNC(=O)CN2C(=O)NC3(CCc4ccccc43)C2=O)c1C` (centres undefined), the “activity change, negative = inhibition” value was -4.94%. The value for `Cc1ccc(C)c(NC(=O)CN(C)C(=O)c2cccc(S(=O)(=O)N(C)C)c2)c1` was -5.14%; that for `CCN(CC)S(=O)(=O)c1cc(NC(=O)c2ccc(-n3cncn3)c([N+](=O)[O-])c2)ccc1C` was 6.68%. As for `CC1CCN(c2ccc(C(=O)NCc3ccco3)cc2[N+](=O)[O-])CC1`, the “activity change, negative = inhibition” value is -10.9%.

The values above are taken from PubChem BioAssay AID504843 (Broad Institute, 2011).
